The structures appear in SMILES notation. Values joined by “and” are separate entries in the source; they are usually repeats but may differ in a detail not shown here. Equal values may be shown once. Inconclusive results are not listed. Some compounds were tested as several samples or in several runs, with calls that do not always agree. Active and inactive are the calls of the source. Unless noted, calls follow the shape of the dose curve; as a rule, active = well fitted curve in the direction sought with a large enough effect in the repeat runs; inconclusive = weak or mixed curves; inactive = no such curve, though single readings can be large; an effect the other way counts as inactive or inconclusive.

The nature of assay [1]: qHTS assay to identify small molecule antagonists of the sonic hedgehog signaling (Shh) pathway (AID 1259369; calls by dose curve; also: nearly all actives have a fitted effect of over 45% in size; also: potency is read from the fitted curve at half-maximal effect). The method in brief:
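Stable Gli1-Luc reporter NIH/3T3 clone; quantitative HTS in stimulated mode with conditioned medium. Luminescence measured after 24hr compound treatment at 37 C.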
A general note: qHTS replaces the single test concentration by a dilution series.

Assay [2] addresses Estrogen receptor beta (Homo sapiens) (UniProt Q92731). The assay is described as follows: qHTS assay to identify small molecule agonists of the estrogen receptor beta (ER-beta) signaling pathway (AID 1259377; active = well fitted activation curve with a large enough effect in the signal ratio in the repeat runs, not every such curve was filed as active; the % refers to the signal ratio; also: potency is read from the fitted curve at half-maximal effect). Summed up:
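qHTS in ER-beta-UAS-bla HEK293T cells: 6 hr settling, then 16 hr compound at 37C, then LiveBLAzer substrate 2 h at RT before fluorescence reading.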

Assay [3] has the same target. The assay can be described thus: qHTS assay to identify small molecule antagonists of the estrogen receptor beta (ER-beta) signaling pathway (AID 1259378; active = well fitted inhibition curve with a large enough effect in the signal ratio in the repeat runs, not every such curve was filed as active; the % refers to the signal ratio). Summed up: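 ER-beta-UAS-bla HEK293T (GripTite) cells in 2% charcoal-stripped FBS medium were preincubated 6 hr at 37C, dosed with compound, then stimulated with 1 nM E2 (final) for 16 hr; beta-lactamase reporter read by B/G FRET fluorescence after 2 hr substrate loading.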

A short description of assay [4]: qHTS assay to identify small molecule agonists of the androgen receptor (AR) signaling pathway in the presence of an antagonist - cell viability counter screen (AID 1259379). Also: nearly all actives have a fitted effect of over 25% in size. Also: potency is read from the fitted curve at half-maximal effect. The method in brief: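 Nilutamide-containing (3.0uM final) MDA-kb2 cultures, 3,000 cells/well, were treated with compounds across 15 concentrations. After 16 hr at 37C with no CO2, cell viability was determined by CellTiter-Fluor fluorescence in the luciferase assay wells.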

A short description of assay [5]: qHTS assay to identify small molecule agonists of the estrogen receptor beta (ER-beta) signaling pathway - cell viability counter screen (AID 1259380). Also: nearly all actives have a fitted effect of over 30% in size. Summed up:
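Steps: plate ER-beta-UAS-bla HEK293T cells, rest 6 hr; add compounds in DMSO; incubate 16 hr at 37C, 5% CO2; add FRET substrate 2 hr; add CellTiter-Glo, wait 30 min at room temperature; read luminescence.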

Assay [6] is described as follows: qHTS assay to identify small molecule antagonists of the estrogen receptor beta (ER-beta) signaling pathway - cell viability counter screen (AID 1259382). Also: series mostly up to about 92 µM; nearly all actives have a fitted effect of over 55% in size. The method in brief:
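Viability is scored by CellTiter-Glo luminescence (30 min, room temperature) in ER-beta-UAS-bla HEK293T wells already read for reporter fluorescence. Compound exposure lasts 16 hr at 37C alongside 1nM 17-beta-estradiol in charcoal-stripped serum medium.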

The nature of assay [7]: qHTS assay to identify small molecule agonists or antagonists of the thyroid stimulating hormone receptor (TSHR) signaling pathway - wild type cell line counter screen (AID 1259384; calls by dose curve). The method in brief: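 Wild-type HEK293 cells were plated 18 h at 37 C/5% CO2, pin-dosed with compound plus Ro20-1724 medium, held 30 min at room temperature, then given cAMP-d2 and anti-cAMP-cryptate; fluorescence was read after 1 h. Fifteen concentrations, triplicate.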

A short description of assay [8]: qHTS assay to identify small molecule agonists of the estrogen receptor alpha (ER-alpha) signaling pathway in the presence of an antagonist - cell viability counter screen (AID 1259386).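 Also: cells exposed to compounds for 22 h at 37 °C before the viability read; nearly all actives have a fitted effect of over 30% in size.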 Also: potency is read from the fitted curve at half-maximal effect. The method in brief:
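In this counter screen, compound effects on VM7Luc4E2 viability were tested in the presence of the antagonist ICI-182,780 at 10.0nM final. Compounds were dosed at 15 concentrations, exposure lasted 22hr, and the CellTiter-Fluor signal was read.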

In assay [9] the target is Progesterone receptor (Homo sapiens) (UniProt P06401). The assay is described as follows: qHTS assay to identify small molecule agonists of the progesterone receptor (PR) signaling pathway (AID 1346784; calls by dose curve; also: nearly all actives have a fitted effect of over 30% in size; also: potency is read from the fitted curve at half-maximal effect). Summed up:
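Fluorescence from LiveBLAzer B/G FRET substrate cleavage (2 hr, RT) reported PR activation in PR-UAS-bla HEK 293T cells treated 16 hr at 37C/5% CO2 with compounds; medium contained 2% charcoal-stripped FBS.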

The nature of assay [10]: qHTS assay to identify small molecule antagonists of the progesterone receptor (PR) signaling pathway - cell viability counter screen (AID 1346798). Also: series mostly up to about 92 µM; nearly all actives have a fitted effect of over 50% in size. Summed up:
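CellTiter-Glo luminescence; PR-UAS-bla HEK293T, 3,000 cells/well; compound + R5020, 16 hr, 37C/5% CO2; 30 min RT before read.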

The nature of assay [11]: qHTS assay to identify small molecule antagonists of the TGF-beta/Smad signaling pathway - cell viability counter screen (AID 1346824). Also: nearly all actives have a fitted effect of over 50% in size. Summed up:
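SBE-bla HEK 293T cells were plated overnight at 37 C, then given compounds in DMSO plus TGF-beta1 (added as 0.25 ng/mL solution) for 5 hr. After the bla read, CellTiter-Glo was added to the same wells and luminescence read after 30 min at room temperature.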

The nature of assay [12]: qHTS assay to identify small molecule agonists of the TGF-beta/Smad signaling pathway - cell viability counter screen (AID 1346829). Also: top concentration of the series differs between compounds; nearly all actives have a fitted effect of over 45% in size. The method in brief:
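HEK 293T SBE-bla line, 5 hr compound exposure at 37 C, multiplexed CellTiter-Glo viability read by luminescence.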

The nature of assay [13]: qHTS assay to identify small molecule agonists of the TGF-beta/Smad signaling pathway (AID 1346859; active = well fitted activation curve with a large enough effect in the signal ratio in the repeat runs, not every such curve was filed as active; the % refers to the signal ratio; also: series mostly up to about 77 µM). The method in brief:
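After overnight seeding, SBE-bla HEK 293T cells are dosed with compounds in DMSO and kept 5 hr at 37 C, 5% CO2. LiveBLAzer-type FRET substrate is then applied for 2 hr at room temperature.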

Assay [14] has as its target Thyrotropin-releasing hormone receptor (Homo sapiens) (UniProt P34981). The assay can be described thus: qHTS assay to identify small molecule antagonists of the thyrotropin-releasing hormone receptor (TRHR) signaling pathway (AID 1346877; active = well fitted inhibition curve with a large enough effect in the repeat runs, not every such curve was filed as active; also: series mostly up to about 51 µM). The method in brief: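 Kinetic fluorescence (3 min, 1 s resolution) following stimulation with TRH at 1 nM final; HEK293 cells bearing human TRHR; 5 min compound preincubation at RT; concentration-response over 15 points, triplicates.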

Assay [15] has the same target. The assay can be described thus: qHTS assay to identify small molecule agonists of the thyrotropin-releasing hormone receptor (TRHR) signaling pathway (AID 1346891; calls by dose curve;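 also: HEK293 cells expressing TRHR with calcium dye readout; series mostly up to about 58 µM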). The method in brief:
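Compounds were tested as agonists at 15 concentrations, in triplicate, on TRHR-Hek293 cells; calcium-sensitive dye fluorescence was recorded for 3 min following addition.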

Assay [16] in a line: qHTS assay to identify small molecule agonists of the progesterone receptor (PR) signaling pathway - cell viability counter screen (AID 1346799; calls by dose curve; also: nearly all actives have a fitted effect of over 45% in size). Summed up:
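In parallel with the beta-lactamase readout, cytotoxicity toward PR-UAS-bla HEK293T cells was measured by CellTiter-Glo luminescence following 16 hr compound incubation in 2% charcoal-stripped FBS medium.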

Assay [17] has as its target Progesterone receptor (Homo sapiens) (UniProt P06401). The assay can be described thus: qHTS assay to identify small molecule antagonists of the progesterone receptor (PR) signaling pathway (AID 1346795; active = well fitted inhibition curve with a large enough effect in the signal ratio in the repeat runs, not every such curve was filed as active; the % refers to the signal ratio). The method in brief: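 Fluorescence intensity measured 2 hr after adding beta-lactamase FRET substrate to PR-UAS-bla HEK293T cells that had been co-treated 16 hr with compound and 1 nM R5020 (final concentration) in 2% charcoal-stripped FBS.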

Assay [18] has as its target Estrogen receptor (Homo sapiens) (UniProt P03372). The assay is described as follows: qHTS assay to identify small molecule agonists of the estrogen receptor alpha (ER-alpha) signaling pathway in the presence of an antagonist (AID 1259383; calls by dose curve; also: top concentration of the series differs between compounds; nearly all actives have a fitted effect of over 15% in size). Summed up:
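Readout was ERE-driven luciferase luminescence in VM7Luc4E2 cells, which express full-length ER-alpha endogenously. Compounds were tested at 15 concentrations for 22hr alongside 10.0nM ICI-182,780 (final concentration).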

In assay [19] the target is Thyrotropin receptor (Homo sapiens) (UniProt P16473). The assay is described as follows: qHTS assay to identify small molecule antagonists of the thyroid stimulating hormone receptor (TSHR) signaling pathway (AID 1259385; calls by dose curve; also: nearly all actives have a fitted effect of over 20% in size). The method in brief:
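TSHR-HEK293 cells were plated and held 18 h at 37C/5% CO2, then given compound plus Ro20-1724 and stimulated with TSH at 1.5 ng/mL final. After 30 min at room temperature, cAMP was detected with cAMP-d2/anti-cAMP-cryptate (1 h) by fluorescence.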

Thyrotropin-releasing hormone receptor (Homo sapiens), sequence (P34981 whole entry, looked up): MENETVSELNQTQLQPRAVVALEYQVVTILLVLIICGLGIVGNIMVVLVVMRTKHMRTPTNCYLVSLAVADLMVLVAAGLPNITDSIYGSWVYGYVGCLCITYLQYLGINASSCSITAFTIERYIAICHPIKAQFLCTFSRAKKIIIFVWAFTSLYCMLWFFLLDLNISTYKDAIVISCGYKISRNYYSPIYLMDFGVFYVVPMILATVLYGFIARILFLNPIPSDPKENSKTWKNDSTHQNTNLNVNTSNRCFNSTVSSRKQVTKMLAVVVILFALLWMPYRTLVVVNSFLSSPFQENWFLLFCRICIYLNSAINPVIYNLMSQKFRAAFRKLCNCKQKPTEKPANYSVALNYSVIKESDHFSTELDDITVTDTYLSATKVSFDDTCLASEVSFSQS
Estrogen receptor beta (Homo sapiens), sequence (Q92731 whole entry, looked up): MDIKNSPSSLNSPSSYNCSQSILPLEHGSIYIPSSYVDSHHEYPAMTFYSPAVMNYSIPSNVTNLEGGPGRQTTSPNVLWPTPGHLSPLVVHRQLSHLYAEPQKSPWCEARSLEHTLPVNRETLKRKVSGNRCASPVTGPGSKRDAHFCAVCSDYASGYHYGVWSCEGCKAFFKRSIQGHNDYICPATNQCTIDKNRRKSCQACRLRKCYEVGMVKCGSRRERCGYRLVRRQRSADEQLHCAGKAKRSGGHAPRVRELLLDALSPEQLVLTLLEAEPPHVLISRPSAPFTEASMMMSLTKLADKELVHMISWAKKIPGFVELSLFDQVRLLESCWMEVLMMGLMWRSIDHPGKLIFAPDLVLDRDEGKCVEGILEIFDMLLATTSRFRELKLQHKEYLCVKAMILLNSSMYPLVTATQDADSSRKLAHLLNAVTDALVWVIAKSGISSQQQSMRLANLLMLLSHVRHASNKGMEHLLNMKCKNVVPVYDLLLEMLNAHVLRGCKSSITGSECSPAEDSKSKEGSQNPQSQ
Progesterone receptor (Homo sapiens), sequence (P06401 whole entry, looked up): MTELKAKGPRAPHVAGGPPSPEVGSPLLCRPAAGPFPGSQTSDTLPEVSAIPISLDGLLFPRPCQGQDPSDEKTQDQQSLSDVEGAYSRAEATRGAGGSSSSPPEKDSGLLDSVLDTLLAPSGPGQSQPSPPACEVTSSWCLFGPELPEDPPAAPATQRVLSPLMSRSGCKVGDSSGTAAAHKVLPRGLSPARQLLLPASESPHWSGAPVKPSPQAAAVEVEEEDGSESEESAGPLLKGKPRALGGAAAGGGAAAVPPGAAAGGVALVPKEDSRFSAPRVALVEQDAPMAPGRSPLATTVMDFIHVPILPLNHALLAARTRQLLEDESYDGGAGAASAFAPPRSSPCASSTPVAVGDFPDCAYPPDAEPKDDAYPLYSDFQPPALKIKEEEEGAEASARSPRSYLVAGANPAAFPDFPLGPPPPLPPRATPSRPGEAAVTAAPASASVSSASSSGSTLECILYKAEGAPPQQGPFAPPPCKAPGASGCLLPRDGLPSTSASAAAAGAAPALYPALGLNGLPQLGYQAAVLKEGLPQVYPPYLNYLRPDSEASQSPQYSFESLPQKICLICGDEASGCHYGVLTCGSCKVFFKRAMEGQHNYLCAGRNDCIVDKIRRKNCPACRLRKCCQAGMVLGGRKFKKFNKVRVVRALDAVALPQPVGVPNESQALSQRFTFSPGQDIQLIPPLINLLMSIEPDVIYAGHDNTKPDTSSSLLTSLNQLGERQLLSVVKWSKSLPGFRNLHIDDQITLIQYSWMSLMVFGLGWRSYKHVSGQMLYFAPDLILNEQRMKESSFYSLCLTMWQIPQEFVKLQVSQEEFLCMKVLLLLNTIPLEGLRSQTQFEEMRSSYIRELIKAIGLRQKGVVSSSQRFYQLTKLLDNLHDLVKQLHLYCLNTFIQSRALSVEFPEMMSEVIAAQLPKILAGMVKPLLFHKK
Estrogen receptor (Homo sapiens), sequence (P03372 whole entry, looked up): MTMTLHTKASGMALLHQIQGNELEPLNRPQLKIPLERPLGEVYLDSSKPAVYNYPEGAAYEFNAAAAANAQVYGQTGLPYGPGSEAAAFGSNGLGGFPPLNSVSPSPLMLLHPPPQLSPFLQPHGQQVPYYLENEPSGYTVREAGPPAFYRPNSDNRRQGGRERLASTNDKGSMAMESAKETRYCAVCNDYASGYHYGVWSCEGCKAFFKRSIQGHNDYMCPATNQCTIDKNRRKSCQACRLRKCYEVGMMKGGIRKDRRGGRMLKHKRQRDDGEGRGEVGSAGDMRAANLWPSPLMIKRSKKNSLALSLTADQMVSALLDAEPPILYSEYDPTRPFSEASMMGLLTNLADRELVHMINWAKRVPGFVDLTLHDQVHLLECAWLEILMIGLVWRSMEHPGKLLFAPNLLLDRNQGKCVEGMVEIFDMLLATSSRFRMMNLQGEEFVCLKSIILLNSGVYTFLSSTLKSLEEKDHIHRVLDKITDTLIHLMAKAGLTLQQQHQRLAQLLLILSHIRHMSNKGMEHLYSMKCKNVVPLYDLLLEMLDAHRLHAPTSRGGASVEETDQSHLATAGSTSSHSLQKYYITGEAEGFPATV
Thyrotropin receptor (Homo sapiens), sequence (P16473 whole entry, looked up): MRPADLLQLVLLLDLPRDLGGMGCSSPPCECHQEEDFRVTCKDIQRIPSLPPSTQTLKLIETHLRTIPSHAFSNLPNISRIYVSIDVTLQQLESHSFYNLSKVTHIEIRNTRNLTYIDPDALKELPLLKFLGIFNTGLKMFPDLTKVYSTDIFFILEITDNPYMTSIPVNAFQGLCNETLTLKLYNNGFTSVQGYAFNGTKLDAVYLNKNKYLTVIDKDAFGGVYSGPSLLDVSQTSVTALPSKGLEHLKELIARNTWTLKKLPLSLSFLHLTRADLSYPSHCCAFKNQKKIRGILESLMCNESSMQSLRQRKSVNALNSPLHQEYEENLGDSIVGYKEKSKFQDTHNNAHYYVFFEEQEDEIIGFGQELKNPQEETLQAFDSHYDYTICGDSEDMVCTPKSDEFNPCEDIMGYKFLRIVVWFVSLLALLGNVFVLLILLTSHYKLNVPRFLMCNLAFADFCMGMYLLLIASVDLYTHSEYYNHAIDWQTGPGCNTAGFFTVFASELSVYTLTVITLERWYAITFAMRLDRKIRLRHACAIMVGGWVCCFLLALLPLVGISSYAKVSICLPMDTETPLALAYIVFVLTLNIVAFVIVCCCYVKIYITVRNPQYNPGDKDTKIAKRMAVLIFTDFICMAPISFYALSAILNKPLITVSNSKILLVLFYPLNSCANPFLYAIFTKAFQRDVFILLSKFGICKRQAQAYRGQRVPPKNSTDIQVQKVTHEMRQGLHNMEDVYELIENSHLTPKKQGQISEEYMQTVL

On to `CC(=O)[C@@]1(O)CC[C@H]2[C@@H]3CCC4=CC(=O)CC[C@]4(C)[C@H]3CC[C@@]21C`, for which the Potency entry in assay [1], in [2], in assay [3], in [4], in [5] and in [6] was “inactive” each time. Also, the Potency result in assay [8], in assay [10], in assay [11], in assay [12] and in assay [15] was “inactive” in each case. In addition, the molecule was called inactive in assay [7], in [13] and in assay [14]. In addition, the Potency in assay [9] is 3.35 µM (active).

`Clc1ccc(Cl)c(Cl)c1Cl`: the Potency result in [1], in assay [2], in assay [3], in assay [4], in assay [5] and in [6] was “inactive” throughout. For the same molecule, the Potency result in assay [8], in [9], in assay [10], in assay [16], in assay [11] and in [12] was “inactive” each time. Moreover, the Potency result in assay [15] is “inactive”. The molecule was called inactive in [7], in [13] and in [14].

As to `CNC[C@H](O)[C@@H](O)[C@H](O)[C@H](O)CO`, the Potency result in [1], in [2], in assay [3], in [4], in assay [5] and in assay [6] was “inactive” throughout. In addition, the Potency result in [8], in assay [9], in [17], in [10], in assay [16] and in assay [12] was “inactive” throughout. Also, the Potency entry in [15] is “inactive”. The molecule was classed as inactive in assay [7], in [13] and in assay [14].

In the case of `C/C=C(C)/C=C/C=C(C)C`, the Potency in assay [1] was 27.3 µM (active). Also, the Potency result in assay [2], in [3], in assay [4], in assay [5], in assay [6] and in assay [8] was “inactive” throughout. Moreover, the Potency entry in [9], in assay [17], in assay [10], in assay [16], in assay [11] and in [12] was “inactive” throughout. Further, the result in [13] was inactive.

As to `Cc1cc(Cc2ccc(N)c(C)c2)ccc1N`, the Potency result in assay [1], in assay [2], in assay [3], in [4], in [6] and in assay [8] was “inactive” throughout. For the same molecule, the Potency result in assay [9], in assay [10], in assay [16], in [11], in assay [12] and in [15] was “inactive” each time. In addition, the call in [13] and in [14] was inactive.

On to `CCC(C)C=O` (stereo not given), for which the Potency entry in [1], in assay [3], in [4], in assay [5], in assay [6] and in assay [8] was “inactive” throughout. The Potency entry in [9], in assay [10], in assay [16], in assay [11], in [12] and in assay [15] was “inactive” each time. Besides, the Potency in assay [2] was 4.32 µM (active) and inactive. In addition, the result in assay [7], in assay [13] and in [14] was inactive.

As for `CN(C)c1ccc(C(=N)c2ccc(N(C)C)cc2)cc1`, the Potency in assay [1] was 2.4 µM (active) and 11.7 µM (active); in assay [4] it was 30.3 µM (active) and 26.3 µM (active); in assay [8] it was 30.3 µM (active) and 20.9 µM (active). The Potency result in [2], in assay [3], in assay [6], in [18], in [9] and in [10] was “inactive” in each case. In assay [12], the Potency result is “inactive”. For the same molecule, the result in [7], in assay [19], in [13] and in [14] was inactive.

Values taken from PubChem BioAssay (Tox21).
